Experimental data from PubChem BioAssay (NCATS).
Unmarked numbers belong to inactive results. Inconclusive results are not listed. A call without a number means that no potency is given here. Activity calls are given as the source filed them. Calls come from the whole dose curve; as a rule, active = well fitted curve in the direction sought with a large enough effect; inconclusive = small, poorly fitted or top-dose-only effect, or another doubt; inactive = no such curve, though single readings can be large; an effect the other way counts as inactive or inconclusive. Numbered stars: 1 amine (or outer) side, 2 acyl side, 3 side chain; on linkers, the order of the positions; unused ones are H or OH. Square brackets hold non-standard residues; d marks the D form. Peptide text beside a SMILES is read from it. ξ: configuration not given here. X4 = O=C(C1CC2(c3ccc(O)cc3)c3ccccc3NC2N1[*:1])[*:2]; ξW = NC(Cc1c[nH]c2ccccc12)C(=O)O; ξY = NC(Cc1ccc(O)cc1)C(=O)O

Experiments:
[1] = tested on: Zika virus NS2B-NS3 protease (linked construct); experiment: Primary screen NINDS Rhodamine qHTS for Zika virus inhibitors (AID 1347160); note: nearly all actives have a fitted effect of over 55% in size; note: potency is the fitted concentration of half-maximal effect
How it was run: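 Single-chain NS2B-NS3 protease, 25 nM, pH 8.0; compounds preincubated 15 min. Activity: Rhodamine110 release from 1.5 microM substrate over 15 min, room temperature, data fitted to 4-parameter Hill.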

[2] = HPAF-II Cancer Cell Toxicity qHTS against the NCATS CANVASS Library (AID 1347346); note: nearly all actives have a fitted effect of over 55% in size; note: potency is the fitted concentration of half-maximal effect
How it was run: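 1000 HPAF-II cells/well; 4 h pre-incubation; 11-pnt compound titration; 72 h, 37 degrees C/5% CO2; CellTiter-Glo, 15 min RT; luminescence read.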

[3] = U-118MG Cancer Cell Toxicity qHTS against the NCATS CANVASS Library (AID 1347351); note: potency is the fitted concentration of half-maximal effect
How it was run: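 Step one: seed 1000 cells per well. Step two: incubate 4 h. Step three: add test compounds in 11 concentrations. Step four: culture 72 h, then add CellTiter-Glo and record luminescence after 15min.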

[4] = COV-362 Cancer Cell Toxicity qHTS against the NCATS CANVASS Library (AID 1347352); note: potency is the fitted concentration of half-maximal effect
How it was run: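 1000 cells/well, 4 h pre-incubation 37 °C/5% CO2; 11-pnt titration; 72 h; CellTiter-Glo 15 min RT, luminescence.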

[5] = HPAF-II 24hr Apoptosis Induction qHTS against the NCATS CANVASS Library (AID 1347356)
How it was run: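 500 HPAF-II cells/well; compounds in 11-pnt qHTS; 24 h, 37 C/5% CO2; Caspase-Glo 3/7 added, 15 min RT dark; luminescence read. Doxorubicin control.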

[6] = HEK293 18hr Apoptosis Induction qHTS against the NCATS CANVASS Library (AID 1347357)
How it was run: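 HEK293 cells (500/well, DMEM + 10% FBS) treated with an 11-point series for 18 h at 37 degrees C. Caspase-3/7 activity read by Caspase-Glo luminescence after 15 min at room temperature.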

[7] = HEK293 24hr Apoptosis Induction qHTS against the NCATS CANVASS Library (AID 1347359)
How it was run: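 HEK293 cells (500/well, DMEM + 10% FBS) were exposed to compounds in an 11-point series for 24 hours at 37 degrees C, then caspase-3/7 activity was read by Caspase-Glo DEVD luciferase luminescence after 15 min.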

[8] = HEK293 12hr Apoptosis Induction qHTS against the NCATS CANVASS Library (AID 1347361); note: potency is the fitted concentration of half-maximal effect
How it was run: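 HEK293 cells (500/well) were exposed to an 11-point qHTS concentration series for 12 hours at 37 degrees C. Caspase-3/7 activity was then read by DEVD-substrate luciferase luminescence after 15 min at room temperature.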

[9] = target: Luciferin 4-monooxygenase (Photinus pyralis) (UniProt P08659); experiment: Firefly luciferase counterscreen qHTS: Assay Interference Panel against the NCATS CANVASS Library (AID 1347363); note: series mostly up to about 57 µM
Sequence of Luciferin 4-monooxygenase (Photinus pyralis) (P08659 whole entry, looked up): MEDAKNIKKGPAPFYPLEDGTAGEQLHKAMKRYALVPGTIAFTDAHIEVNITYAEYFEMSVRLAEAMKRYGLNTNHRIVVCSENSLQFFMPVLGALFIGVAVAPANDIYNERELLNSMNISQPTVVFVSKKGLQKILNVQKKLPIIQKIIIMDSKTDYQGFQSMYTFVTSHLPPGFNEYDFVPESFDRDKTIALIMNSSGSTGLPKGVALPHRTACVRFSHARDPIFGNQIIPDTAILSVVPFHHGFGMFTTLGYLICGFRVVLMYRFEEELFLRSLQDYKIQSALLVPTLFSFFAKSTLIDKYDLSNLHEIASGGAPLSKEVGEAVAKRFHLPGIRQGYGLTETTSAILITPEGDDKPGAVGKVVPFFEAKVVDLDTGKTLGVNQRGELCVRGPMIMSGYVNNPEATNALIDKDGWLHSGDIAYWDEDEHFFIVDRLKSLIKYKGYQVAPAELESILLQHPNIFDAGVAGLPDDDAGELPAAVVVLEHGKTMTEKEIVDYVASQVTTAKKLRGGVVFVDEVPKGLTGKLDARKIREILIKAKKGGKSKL
How it was run: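 Purified P. pyralis luciferase was added to compounds (11-point series) preincubated 15 min at room temperature with substrate containing 0.013 mM D-luciferin and 0.013 mM ATP; luminescence was read after 5 min.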

[10] = KB-3-1 Cancer Cell Toxicity qHTS against the NCATS CANVASS Library (AID 1347366); note: nearly all actives have a fitted effect of over 75% in size
How it was run: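 KB-3-1 cells (500/well) in DMEM with 10% FBS were exposed to compounds for 72 h at 37C. Viability was read by CellTiter-Glo luminescence.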

[11] = qHTS for ATAD5 Agonist screened against the NCATS CANVASS Library (AID 1347367);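 note: luciferase reporter driven by ATAD5 which rises upon DNA damage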
How it was run: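 Luciferase reporter under ATAD5 control, stably integrated in HEK293T cells (2000/well). Compounds (11 points) incubated 16 h at 37C; viability read first by CellTiter-Fluor, then luminescence reporting ATAD5 activation. MMS positive control.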

[12] = MCF7 Cancer Cell Toxicity qHTS against the NCATS CANVASS Library (AID 1347369); note: potency is the fitted concentration of half-maximal effect
How it was run: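 MCF7 cells (500/well) were exposed 72 h at 37 °C to compounds in an 11-point series. Viability was read as ATP content by CellTiterGlo luminescence.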

[13] = qHTS for ATAD5 Antagonist screened against the NCATS CANVASS Library (AID 1347370); note: nearly all actives have a fitted effect of over 65% in size; note: potency is the fitted concentration of half-maximal effect
How it was run: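 HEK293T-ATAD5 luc reporter, 2000 cells/well; 5hr attach; cpd + 10 uM 5-FUrd; 16hr 37C, 5% CO2. Readouts: CellTiter-Fluor fluorescence (1hr), then Amplite luciferase luminescence (30min RT).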

[14] = J3T Cancer Cell Toxicity qHTS against the NCATS CANVASS Library (AID 1347371); note: potency is the fitted concentration of half-maximal effect
How it was run: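 Dog glioma J3T, 500 cells/well; cpd 11-pt qHTS; 72 hr, 37C/5% CO2; CellTiterGlo ATP luminescence readout.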

[15] = target: Nuclear receptor subfamily 1 group I member 3 (Homo sapiens) (UniProt Q14994); experiment: qHTS for Constitutive Androstane Receptor (CAR) Agonist screened against the NCATS CANVASS Library (AID 1347373);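 note: every well also contained 1.5 µM PK11195 alongside the test compound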
Sequence of Nuclear receptor subfamily 1 group I member 3 (Homo sapiens) (Q14994 whole entry, looked up): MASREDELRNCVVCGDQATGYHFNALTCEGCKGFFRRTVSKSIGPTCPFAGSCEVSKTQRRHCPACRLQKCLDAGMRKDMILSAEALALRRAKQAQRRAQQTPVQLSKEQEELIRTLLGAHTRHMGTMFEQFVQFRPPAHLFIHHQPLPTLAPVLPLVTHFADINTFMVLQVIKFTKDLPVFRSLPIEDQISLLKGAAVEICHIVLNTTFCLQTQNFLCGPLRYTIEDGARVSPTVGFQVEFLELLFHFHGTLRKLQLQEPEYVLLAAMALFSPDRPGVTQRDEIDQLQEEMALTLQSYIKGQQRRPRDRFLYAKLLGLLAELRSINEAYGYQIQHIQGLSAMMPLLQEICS
How it was run: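 Luciferase read-out (ONE-Glo, 30 min RT) of CYP2B6-2.2kb promoter activity in double-stable HepG2-hCAR cells after 24hr compound exposure with 1.5uM PK11195 present; viability measured first by CellTiter-Fluor.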

[16] = 10-beta competent E. coli microbial cell viability qHTS against the NCATS CANVASS Library (AID 1347376); note: series mostly up to about 46 µM
How it was run: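 Luminescence from BacTiter-Glo ATP detection served as the viability read-out; bacteria (0.2 OD) had been incubated overnight at 37C with pin-transferred compounds at 11 concentrations.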

[17] = qHTS for Inflammasome Signaling Inhibitors: IL-1-beta AlphaLISA screen against the NCATS CANVASS Library (AID 1347379);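 note: human THP-1 cells primed with LPS then triggered with ATP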;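 for potency: secreted IL-1B measured as AlphaLISA emission at 615 nm; potency is the fitted concentration of half-maximal effect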
How it was run: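 THP-1, 1 hr compound pre-incubation, then LPS 250 ng/mL + ATP 1.25 mM (final); 16 hr total with compound; IL-1B AlphaLISA, ex 680/em 615 nm; 11-point qHTS, up to 57.5 uM final.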

[18] = Inflammasome Signaling qHTS Counterscreen: IL-1-beta AlphaLISA counterscreen against the NCATS CANVASS Library (AID 1347381);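 note: cell-free check with purified IL-1β in medium and no THP-1 cells; series mostly up to about 57 µM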
How it was run: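 Here, no cellular stimulation occurs; compounds in an 11-point series meet 4 pg purified IL-1-beta directly. Bead-based AlphaLISA detection follows (1 h acceptor/antibody, then 30 min donor, dark, room temperature), with excitation at 680 nm.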

[19] = Vero-766 cells viability qHTS against the NCATS CANVASS Library: Counterscreen for Zika virus inhibition assay (AID 1347394); note: nearly all actives have a fitted effect of over 60% in size; note: potency is the fitted concentration of half-maximal effect
How it was run: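 Vero 766 cells (1000/well), without Zika virus, were exposed to compounds for 72 h at 37C. Viability was measured by CellTiter Glo luminescence. Media-only wells served as 100% inhibition.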

[20] = Viability qHTS for inhibitors of the SERCaMP assay screened against the NCATS CANVASS Library (AID 1347400); note: nearly all actives have a fitted effect of over 70% in size; note: potency is the fitted concentration of half-maximal effect
How it was run: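 CellTiter-Glo luminescence readout after 48 h compound exposure (11-pnt qHTS series) of SH-SY5Y-GLuc SERCaMP MJH297 cells seeded at 1000 cells/well; bortezomib positive control.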

SMILES	Potency [1]	Potency [2]	Potency [3]	Potency [4]	outcome [5]	Potency [6]	Potency [7]	Potency [8]	Potency [9]	Potency [10]	Potency [11]	Potency [12]	Potency [13]	Potency [14]	outcome [15]	outcome [16]	Potency [17]	outcome [18]	Potency [19]	Potency [20]
O=C(O)CC1OCc2c(O)cccc21 (stereo unspecified)	inactive	inactive	inactive	inactive	inactive	inactive	inactive	inactive	inactive	inactive	inactive	inactive	inactive	inactive	inactive	inactive	inactive	inactive	inactive	inactive
C1=C2CCCN[C@@H]2[C@@H]2CCN3CCCC[C@@H]3[C@H](C1)C2	inactive	inactive	inactive	inactive	inactive	inactive	inactive	inactive	inactive	inactive	inactive	inactive	inactive	inactive	inactive	inactive	inactive	inactive	inactive	inactive
C[C@@H]1O[C@H](c2c(O)cc(O)c3c(=O)cc(-c4ccc(O)cc4)oc23)[C@H](O)[C@H](O)[C@H]1O	34.9 µM (active)	inactive	inactive	inactive	inactive	inactive	inactive	inactive	inactive	inactive	inactive	inactive	inactive	inactive	inactive	inactive	inactive	inactive	inactive	inactive
CC(C)=CCC/C(C)=C/Cc1c(O)c(CC=C(C)C)c(O)c2c(=O)c3cc(O)ccc3oc12	9.84 µM (active)	13.3 µM (active)	21.1 µM (active)	18.8 µM (active)	inactive	inactive	inactive	inactive	inactive	–	inactive	16.5 µM (active)	13.2 µM (active)	inactive	inactive	inactive	–	inactive	26.3 µM (active)	inactive
C=C1C(=O)O[C@H]2[C@H]1CC/C(CO)=C\CC[C@@]1(C)O[C@@H]21	inactive	16.8 µM (active)	18.8 µM (active)	13.3 µM (active)	inactive	–	inactive	23.5 µM (active)	inactive	–	inactive	–	20.9 µM (active)	18.7 µM (active)	inactive	inactive	6.11 µM (active)	inactive	inactive	34 µM (active)
CC[C@H](C)[C@H](NC(=O)C(Cc1ccc(O)cc1)NC(=O)C(Cc1c[nH]c2ccccc12)NC(=O)[C@H](C)N)C(=O)N1C(C(=O)NC(Cc2ccc(O)cc2)C(=O)O)CC2(c3ccc(O)cc3)c3ccccc3NC12 (stereo partly specified) (H-A[ξW][ξY]I[X4][ξY]-OH)	9.84 µM (active)	inactive	inactive	inactive	inactive	inactive	inactive	inactive	inactive	inactive	inactive	inactive	inactive	inactive	inactive	inactive	inactive	inactive	inactive	inactive
CO[C@@H]1[C@H](O)[C@@H](C)O[C@@H](OC[C@@H]2C(C)OC(=O)/C=C/[C@H](C)C(O[C@@H]3O[C@H](C)CC4(OC(=O)O[C@@H]4C)C3O)[C@@H](C)CC(C)C(=O)CC[C@H]3OC23)[C@@H]1OC (stereo partly specified)	49.3 µM (active)	inactive	inactive	inactive	inactive	inactive	inactive	inactive	inactive	inactive	inactive	inactive	–	inactive	inactive	inactive	inactive	inactive	inactive	inactive
O=C1c2c(O)cc(O)cc2O[C@@H](c2ccc(O)cc2)[C@@H]1c1c(O)cc(O)c2c(=O)cc(-c3ccc(O)c(O)c3)oc12	3.92 µM (active)	inactive	inactive	inactive	inactive	inactive	inactive	inactive	inactive	inactive	inactive	inactive	inactive	inactive	inactive	–	inactive	inactive	inactive	inactive
CC1(C)[C@H](Br)CC[C@]23C[C@]4(C)C(=O)CC12C[C@H]34	inactive	inactive	inactive	inactive	inactive	inactive	inactive	inactive	inactive	inactive	inactive	inactive	inactive	inactive	–	inactive	inactive	inactive	inactive	inactive
OCc1ccc2ocnc2c1	inactive	inactive	inactive	inactive	inactive	inactive	inactive	inactive	inactive	inactive	inactive	inactive	inactive	inactive	inactive	inactive	inactive	inactive	inactive	inactive
COc1cc(/C=C/C(=O)O)ccc1O	inactive	inactive	inactive	inactive	inactive	inactive	inactive	inactive	inactive	inactive	inactive	inactive	inactive	inactive	inactive	inactive	inactive	inactive	inactive	inactive
CO[C@@H]1[C@H](O)[C@@H](C)O[C@@H](OC[C@H]2/C=C/C=C/C(=O)C(C)C[C@H](C)C(O[C@@H]3O[C@H](C)CC4(OC(=O)O[C@@H]4C)C3O)[C@@H](C)/C=C/C(=O)OC2C)[C@@H]1OC (stereo partly specified)	49.3 µM (active)	inactive	inactive	inactive	inactive	inactive	inactive	inactive	inactive	inactive	inactive	inactive	–	inactive	inactive	inactive	inactive	inactive	inactive	inactive
